# Source: PubChem (National Center for Advancing Translational Sciences (NCATS))
# hERG WT inh – inhibitors of human wildtype KCNH2 potassium channel; AID 720551; actives 0.37% (n = 340,000); U2OS, BacMam KCNH2, thallium flux FluxOr; active compounds read low; activity change, % at 1.84 µM;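 active means maximum activity change below -70%; inconclusive means maximum activity change between -70% and -50%; inactive means maximum activity change above -50%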; further: on the % scale 0 is the no-effect control and ±100 the full control effect
# Target sequence (Q12809 whole entry, looked up): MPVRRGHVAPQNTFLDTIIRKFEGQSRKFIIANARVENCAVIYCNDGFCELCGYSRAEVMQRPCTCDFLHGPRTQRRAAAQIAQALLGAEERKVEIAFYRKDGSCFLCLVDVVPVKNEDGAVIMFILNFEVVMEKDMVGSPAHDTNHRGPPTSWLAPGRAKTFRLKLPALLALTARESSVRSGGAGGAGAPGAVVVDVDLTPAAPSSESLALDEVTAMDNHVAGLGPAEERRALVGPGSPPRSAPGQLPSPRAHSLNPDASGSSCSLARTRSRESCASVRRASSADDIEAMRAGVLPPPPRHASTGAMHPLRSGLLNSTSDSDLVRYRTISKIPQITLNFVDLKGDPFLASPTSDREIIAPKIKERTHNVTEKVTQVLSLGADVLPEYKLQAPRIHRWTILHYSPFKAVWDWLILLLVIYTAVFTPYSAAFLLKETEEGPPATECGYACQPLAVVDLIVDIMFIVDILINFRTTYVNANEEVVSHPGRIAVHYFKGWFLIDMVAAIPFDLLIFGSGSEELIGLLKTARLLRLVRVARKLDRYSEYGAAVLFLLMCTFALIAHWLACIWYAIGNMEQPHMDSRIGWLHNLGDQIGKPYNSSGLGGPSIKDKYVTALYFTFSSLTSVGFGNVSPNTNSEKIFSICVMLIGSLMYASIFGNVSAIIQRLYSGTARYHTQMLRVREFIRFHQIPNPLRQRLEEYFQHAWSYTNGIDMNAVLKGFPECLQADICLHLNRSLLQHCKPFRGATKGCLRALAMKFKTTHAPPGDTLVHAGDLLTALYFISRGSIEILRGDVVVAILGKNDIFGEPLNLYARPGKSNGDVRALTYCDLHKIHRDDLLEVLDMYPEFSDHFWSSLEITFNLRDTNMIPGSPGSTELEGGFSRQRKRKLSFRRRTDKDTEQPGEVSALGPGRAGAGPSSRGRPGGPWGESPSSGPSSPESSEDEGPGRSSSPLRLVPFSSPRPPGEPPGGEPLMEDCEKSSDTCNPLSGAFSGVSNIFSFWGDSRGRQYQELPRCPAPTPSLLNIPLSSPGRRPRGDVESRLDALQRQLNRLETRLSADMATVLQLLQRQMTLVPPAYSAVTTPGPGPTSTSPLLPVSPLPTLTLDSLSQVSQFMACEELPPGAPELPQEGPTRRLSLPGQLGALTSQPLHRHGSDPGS
#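 U2OS cells were transduced with wild-type KCNH2 virus (2.03 x 10^8 / mL) for 4 h at room temperature, then cultured overnight at 37 C. Thallium flux was read with FluxOr dye. Rate constants were normalized to DMSO controls.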
# KCNH2 3.1 block – KCNH2 3.1 (human) potassium channel inhibition | actives 0.95% (n = 340,000) | U2OS KCNH2 3.1, thallium flux FluxOr; active compounds read low | activity change, % (tested at about 1.8 µM);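 active means maximum activity change below -70%; inconclusive means maximum activity change from -70% to -50%; inactive means maximum activity change above -50%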;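 further: thallium influx rate constant from kinetic fluorescence after stimulation buffer; on the % scale 0 is the no-effect control and ±100 the full control effect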
#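 Measured as rate of thallium-driven FluxOr signal in transduced U2OS cells carrying the 3.1 channel, read kinetically for 2 min upon stimulation; values are rate constants scaled to DMSO control wells.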
# PTAP TSG101 blk – blocks PTAP/TSG101 interaction to inhibit HIV-1 budding | Q99816 | 340,000 tested, under 10 active | Fluorescence polarization, FITC-PTAP peptide / Tsg101 binding | Potency, µM (doses to about 115 µM), for the others: at the top dose activity change, negative = inhibition, most hits filed as inhibitors; active means well fitted inhibition curve with a large enough effect in the main read-out, with a control signal flat, not every such curve was filed as active; inconclusive means small, poorly fitted or top-dose-only effect, or effect the other way, or a change in a side signal; inactive means no such curve, though single readings can be large or run the other way; further: potency means the concentration at half of the fitted maximal effect; % of control where 0% means no effect
#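 Steps: Tsg101 binding domain dispensed (10 uM final), compounds pinned in DMSO, FITC-labeled PTAP-motif peptide added (50 nM final); after 20 min binding at room temperature, polarization measured.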
# Glioma ERSR ind – induces the endoplasmic reticulum stress response in human glioma cells; actives 0.02% (n = 420,000); Potency, µM, for inactives: top-dose activation, actives largely listed as activators; U87-MG GRP78 promoter luciferase reporter, 16 h; AID 602332; active means well fitted activation curve with a large enough effect; inconclusive means small, poorly fitted or top-dose-only effect; inactive means no such curve, though single readings can be large or run the other way; further: potency means the concentration at half of the fitted maximal effect; series mostly up to about 76 µM; % of control where 0% means no effect; nearly all actives have a fitted effect of over 35% in size
#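 Stably transfected U87-MG human glioma cells carrying a GRP78-based luminescent sensor were seeded at 1000 cells/well, pin-dosed with compounds and incubated 16 h. Luciferase reagent was then added, and end-point luminescence was read after 10 min at room temperature.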
# TRPML1 blocker – inhibitors of human TRPML1 channel; TRPML1-inducible cells, Ca2+ dye fluorescence, FDSS; active compounds read low; inhibition of EC80 agonist-evoked calcium signal; activity change, negative = inhibition, % (test concentration not listed); AID 624415; Q9GZU1; actives 0.02% (n = 390,000); in the data active means activity change below about -50%; inconclusive means between about -30% and that limit;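 further: stimulus is agonist 54-4 at its EC80 concentration; on the % scale 0 is the no-effect control and ±100 the full control effect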
#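 TRPML1-DL cells, Tet-induced overnight (~16 h, 37 °C) at 1,500 cells/well, were loaded with Ca8 no-wash dye plus quencher for 45-90 min at room temperature. Compounds were pinned during FDSS kinetic reading; agonist 54-4 at EC80 (4 uM final) then added.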
# TRPML1 ag – activates the human TRPML1 channel. activation, % (test concentration not listed). AID 624414. Q9GZU1. actives 0.12% (n = 410,000). TRPML1-expressing cells, Ca2+ dye fluorescence, FDSS; in the data active means activation above about 50%; inconclusive means mostly about 30% to 49%; further: 0% is about no effect
#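 TRPML1-DL cells, Tet-induced overnight (~16 h, 37 degrees C), loaded 45-90 min at room temperature with Ca8 no-wash calcium dye plus quencher. FDSS fluorescence: 10 s baseline, compound pin-transfer, 110 s agonist read, then EC80 54-4 (4uM final) and 110 s antagonist read.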
# * marks the source's active call; other numbers are inactive results; ? = inconclusive; . = no result given. In the library only some 1% were active in any assay of this set; here they are far more common.
SMILES,hERG WT inh,KCNH2 3.1 block,PTAP TSG101 blk,Glioma ERSR ind,TRPML1 blocker,TRPML1 ag
Cc1ccc(C(=O)NC2CCN(CCCC(=O)c3ccc(F)cc3)CC2)cc1,-36,-34,1%,-3%,-11,0
S=C(NCc1ccc(Cl)cc1)NC1CCN(Cc2ccccc2)CC1,1,-76*,1%,-6%,-13,3
Cc1ccc(C(C)CCN2CCC(n3nccc3NC(=O)c3ccccc3)CC2)o1 (stereo not drawn),49,-43,-5%,-3%,12,0
Cc1ccccc1CC1CCN(CCCNC(=O)Nc2ccccc2)CC1,30,-80*,-8%,-3%,2,-1
Cc1ccc(-n2ncc(C(=O)N3CCN(Cc4ccccc4)CC3)c2C2CCN(C(=O)OC(C)(C)C)CC2)cc1,.,.,.,-3%,-3,1
O=C(CCc1nc2ccccc2s1)N1CCOc2ccc(CN3CCc4sccc4C3)cc2C1,.,.,.,2%,.,.
CCN(CC)c1ccc2c(C)c(Cl)c(=O)oc2c1,-6,-10,-14%,10%,-5,3
CN1CCN(c2ccccc2NC(=O)c2cc(Br)ccc2Cl)CC1,-23,-87*,-3%,4%,-15,2
O=C(NCCCN1CCCCC1)c1cc(Sc2ccc(Cl)cc2)nc2ccccc12,.,.,.,-3%,9,3
COc1cc(OC)cc(C(=O)NCC(=O)Nc2ccc(-c3ccccc3)cc2)c1,2,-82*,1%,2%,-12,7
COc1ccc(-c2c[n+]3c4n2CCCCC4=C(c2ccc(Br)cc2)C3)cc1,17,-169*,-6%,-3%,31,0
O=C(CN1CCN(Cc2ccccc2)CC1)Nc1ccc(Br)cc1,-33,-84*,-5%,-2%,-1,1
Cc1cnc(-n2ncc(C(=O)NCC3CCCN(C)C3)c2C)nc1-c1cccs1 (stereo not drawn),.,.,.,-2%,.,.
Cc1cccc(NC(=O)C(C)OC(=O)CNC(=O)C2CCCCC2)c1 (stereo not drawn),-144*,7,.,-1%,-10,-1
Cc1cccc(-n2c(C)cc(/C=C3\C(=N)N4N=C(CC(C)C)SC4=NC3=O)c2C)c1,15,-4,0%,-1%,39,1
Cc1ncc2c(c1CNC(=O)c1ccccc1F)CCN(C(=O)c1csc(-c3cccs3)n1)C2,.,.,.,-2%,.,.
O=C(COC(=O)c1cccc(S(=O)(=O)NCc2ccccc2)c1)c1ccccc1,7,-84*,-3%,-3%,18,4
COc1ccccc1N1CCN(C(=O)c2cnn(-c3cccc(Cl)c3)c2C2CCN(C(=O)OC(C)(C)C)CC2)CC1,.,.,.,-4%,-12,67*
COc1cc(OC)c2c(-c3ccccc3)cc(=O)oc2c1C(CCN1CCOCC1)c1ccc2c(c1)OCO2 (stereo not drawn),1,-32,-5%,-1%,40,1
CCOC(=O)C1(Cc2cccc(OC)c2)CCN(Cc2cccc(O)c2)CC1,5,-24,-1%,-3%,-5,0
CC(C)C[C@@H](CN1CCCC1CN1C(=S)NC[C@@H]1Cc1ccc(O)cc1)N1C[C@H](Cc2ccccc2)N(CCc2ccccc2)C1=S (stereo partly drawn),-71*,-49,-9%,-2%,-6,0
C[C@H](CO)N1C[C@H](C)[C@@H](CN(C)Cc2ccc(Cl)c(Cl)c2)Oc2c(NC(=O)Cc3ccccc3)cccc2C1=O,-15,-78*,-4%,-2%,32,0
COc1ccccc1/C=C/CN1CCC(Oc2cc(C(=O)NC3CC3)ccc2OC)CC1,-120*,-101*,0%,-3%,14,3
COc1cc(OC)cc(C(=O)Nc2ccc(-c3nc4cc(C(C)C)ccc4o3)cc2)c1,.,.,.,-1%,-8,0
O=C1C=C(c2ccc3ccccc3c2)C[C@@H](c2ccc(F)cc2)C1,-7,-86*,-4%,0%,-6,0
SMILES,hERG WT inh,KCNH2 3.1 block,PTAP TSG101 blk,Glioma ERSR ind,TRPML1 blocker,TRPML1 ag
CC[n+]1c(/C=C2\C=C(C)CC(C)(C)C2)sc2ccccc21,5,-24,-4%,-1%,-5,0
Cc1ccc(Nc2c([N+](=O)[O-])c(=O)oc3ccccc23)cc1C,20,-75*,-13%,0%,7,2
CCCCOc1ccc(/C=N/Nc2cc(N3CCOCC3)nc(C)n2)cc1,4,-95*,0%,-2%,8,0
Cc1ccc(C(=O)NCCc2nnc3n2CCN(Cc2cc(C)cc(C)c2)CC3)cc1,.,.,.,-1%,.,.
Cc1cc(C)n2ncc(C(=O)NCCc3ccccc3)c2n1,12,7,-4%,0%,39,0
CCCC[C@@H](C)/C=C(C)/C=C(\C)C(=O)NC1=C[C@@](O)(/C=C/C=C/C=C/C(=O)NC2=C(O)CCC2=O)[C@@H]2O[C@@H]2C1=O,.,.,.,-12%,.,.
CSc1ccc(CN(C)C(=O)c2cccc(S(=O)(=O)N3CCN(Cc4ccccc4)CC3)c2)cc1,-122*,-7,0%,-3%,-9,1
O=C(c1cccs1)N1CCN(C(=O)c2cn(-c3ccccc3)nc2-c2ccccc2)CC1,-129*,-172*,0%,4%,82,0
CN1CCC(=C(c2ccccc2)c2ccc(Br)cc2)CC1,-37,-97*,-3%,-1%,-7,0
Cc1ccc(N/C(N)=N/c2nc(C)cc(N3CCCCC3)n2)c(C)c1,-14,-97*,0%,-7%,21,0
CCOc1ccccc1NC(=O)c1ccc(OCC)c([N+](=O)[O-])c1,2,-19,0%,-3%,49,2
COc1cccc(-c2cnc(-c3ccncc3)nc2C2CCN(C(=O)Cc3csc(C)n3)CC2)c1,.,.,.,-3%,.,.
Cc1cccc(CNC(=O)c2c3n(c(C)cc2=O)-c2ccccc2SC(c2sccc2C)C3)n1 (stereo not drawn),.,.,.,1%,.,.
CC(=O)c1cccc(N(C(=O)c2ccco2)C(C(=O)NC2CCCC2)c2ccncc2)c1 (stereo not drawn),-115*,-9,1%,-2%,-5,1
COc1cc(OC)c2c(-c3ccccc3)cc(=O)oc2c1C(CCN1CCCC1)c1ccc2c(c1)OCO2 (stereo not drawn),-82*,17,-11%,-7%,-7,0
COc1ccc(OC)c(CN2CCCC(c3nc(-c4ccncc4)ncc3-c3ccccc3C)C2)c1 (stereo not drawn),.,.,.,-4%,.,.
CC(C)c1c(C(=O)N(C)Cc2cccc3ncccc23)cnn1-c1nccc(-c2ccco2)n1,.,.,.,-3%,.,.
CCC1(C2CCN(C(=O)c3coc4c3C(=O)CCC4)CC2)NC(=O)N(CCc2scnc2C)C1=O (stereo not drawn),.,.,.,-3%,.,.
Cn1ccc(C(=O)NCC2CCC3(CCN(Cc4ccc(F)cc4F)CC3)O2)n1 (stereo not drawn),.,.,.,-5%,.,.
